Source: the supplement of paper PMC11732987, “Enantioselective OTUD7B fragment discovery through chemoproteomics screening and high-throughput optimisation” (Communications Chemistry, 2025)

Key:
Experiment in all cases: log2 ratio of Biotin-Ahx-Ub-VS probe labelling (fragment/DMSO); higher = less target engagement (more negative = stronger competition), active = hit call of the paper (q ≤ 0.05, log2 ratio ≤ -1)
Settings in all cases: compound concentration: 200 uM; treatment time: 3 h
USP19 = molecular target: T1, USP19 (UniProt O94966)
T1 sequence (whole entry): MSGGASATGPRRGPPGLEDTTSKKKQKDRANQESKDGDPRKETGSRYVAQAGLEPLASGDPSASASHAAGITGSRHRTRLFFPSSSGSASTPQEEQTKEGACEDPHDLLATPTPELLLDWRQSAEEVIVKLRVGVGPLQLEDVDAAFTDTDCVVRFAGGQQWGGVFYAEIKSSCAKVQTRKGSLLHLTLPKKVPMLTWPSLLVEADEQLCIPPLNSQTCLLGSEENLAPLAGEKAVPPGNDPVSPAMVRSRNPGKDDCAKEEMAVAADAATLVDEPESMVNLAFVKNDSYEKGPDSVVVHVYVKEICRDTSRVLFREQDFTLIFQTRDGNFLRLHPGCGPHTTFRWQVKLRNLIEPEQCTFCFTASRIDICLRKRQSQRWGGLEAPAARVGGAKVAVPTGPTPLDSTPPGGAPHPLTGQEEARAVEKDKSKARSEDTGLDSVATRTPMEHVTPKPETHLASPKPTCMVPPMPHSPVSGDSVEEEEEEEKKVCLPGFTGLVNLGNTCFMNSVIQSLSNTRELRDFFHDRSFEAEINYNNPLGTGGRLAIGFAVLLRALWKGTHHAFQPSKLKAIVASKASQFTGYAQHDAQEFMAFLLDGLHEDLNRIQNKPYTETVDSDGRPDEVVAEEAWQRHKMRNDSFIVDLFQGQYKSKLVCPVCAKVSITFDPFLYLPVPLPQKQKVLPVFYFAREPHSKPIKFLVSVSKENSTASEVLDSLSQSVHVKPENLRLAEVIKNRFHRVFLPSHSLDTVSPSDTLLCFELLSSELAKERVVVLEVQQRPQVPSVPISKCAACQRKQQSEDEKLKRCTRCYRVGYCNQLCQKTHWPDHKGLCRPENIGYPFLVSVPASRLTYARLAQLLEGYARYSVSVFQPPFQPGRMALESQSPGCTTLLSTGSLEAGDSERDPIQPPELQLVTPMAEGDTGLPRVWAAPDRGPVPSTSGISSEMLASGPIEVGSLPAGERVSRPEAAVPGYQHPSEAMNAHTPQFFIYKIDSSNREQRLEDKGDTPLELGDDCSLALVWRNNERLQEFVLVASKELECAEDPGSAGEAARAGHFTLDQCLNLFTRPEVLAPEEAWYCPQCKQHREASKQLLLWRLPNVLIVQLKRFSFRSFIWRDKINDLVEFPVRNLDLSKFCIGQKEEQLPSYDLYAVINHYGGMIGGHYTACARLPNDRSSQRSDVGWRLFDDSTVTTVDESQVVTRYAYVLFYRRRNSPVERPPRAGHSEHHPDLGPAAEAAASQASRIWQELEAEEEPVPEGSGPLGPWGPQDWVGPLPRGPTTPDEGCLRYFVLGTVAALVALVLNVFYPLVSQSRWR
Summary of the method: (§1)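 Each value is an average log2 ratio of fragment to vehicle, tested by unpaired t-test. The underlying Spectronaut label-free quantities were global-median-normalised, and only proteins with ≥2 unique peptides were included. Triplicate HEK293T lysate samples (495 µg) were exposed to fragment at 200 µM or vehicle for 3 h, then to Biotin-Ahx-Ub-VS at 0.5 µM final for 1 h, before NeutrAvidin enrichment of labelled DUBs, LysC and trypsin digestion, and diaPASEF LC-MS/MS.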

USP22 = molecular target: T2, USP22 (UniProt Q9UPT9)
T2 sequence (whole entry): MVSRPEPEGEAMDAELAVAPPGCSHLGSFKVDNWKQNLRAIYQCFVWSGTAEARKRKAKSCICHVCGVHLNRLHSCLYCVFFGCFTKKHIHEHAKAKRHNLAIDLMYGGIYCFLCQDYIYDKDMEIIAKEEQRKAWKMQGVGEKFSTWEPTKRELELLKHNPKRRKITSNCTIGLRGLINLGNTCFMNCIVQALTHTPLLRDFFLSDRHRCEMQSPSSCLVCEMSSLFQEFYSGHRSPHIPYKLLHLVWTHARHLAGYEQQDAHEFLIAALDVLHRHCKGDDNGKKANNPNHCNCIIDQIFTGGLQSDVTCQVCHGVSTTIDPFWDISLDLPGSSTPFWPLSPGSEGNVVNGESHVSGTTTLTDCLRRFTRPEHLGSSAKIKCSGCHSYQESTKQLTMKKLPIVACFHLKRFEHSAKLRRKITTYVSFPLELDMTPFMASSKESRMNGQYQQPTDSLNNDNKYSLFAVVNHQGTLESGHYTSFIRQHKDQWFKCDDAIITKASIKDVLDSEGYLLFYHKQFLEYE
Summary of the method: as §1

USP24 = USP24 (UniProt Q9UPU5)
Sequence of USP24 (Q9UPU5 whole entry): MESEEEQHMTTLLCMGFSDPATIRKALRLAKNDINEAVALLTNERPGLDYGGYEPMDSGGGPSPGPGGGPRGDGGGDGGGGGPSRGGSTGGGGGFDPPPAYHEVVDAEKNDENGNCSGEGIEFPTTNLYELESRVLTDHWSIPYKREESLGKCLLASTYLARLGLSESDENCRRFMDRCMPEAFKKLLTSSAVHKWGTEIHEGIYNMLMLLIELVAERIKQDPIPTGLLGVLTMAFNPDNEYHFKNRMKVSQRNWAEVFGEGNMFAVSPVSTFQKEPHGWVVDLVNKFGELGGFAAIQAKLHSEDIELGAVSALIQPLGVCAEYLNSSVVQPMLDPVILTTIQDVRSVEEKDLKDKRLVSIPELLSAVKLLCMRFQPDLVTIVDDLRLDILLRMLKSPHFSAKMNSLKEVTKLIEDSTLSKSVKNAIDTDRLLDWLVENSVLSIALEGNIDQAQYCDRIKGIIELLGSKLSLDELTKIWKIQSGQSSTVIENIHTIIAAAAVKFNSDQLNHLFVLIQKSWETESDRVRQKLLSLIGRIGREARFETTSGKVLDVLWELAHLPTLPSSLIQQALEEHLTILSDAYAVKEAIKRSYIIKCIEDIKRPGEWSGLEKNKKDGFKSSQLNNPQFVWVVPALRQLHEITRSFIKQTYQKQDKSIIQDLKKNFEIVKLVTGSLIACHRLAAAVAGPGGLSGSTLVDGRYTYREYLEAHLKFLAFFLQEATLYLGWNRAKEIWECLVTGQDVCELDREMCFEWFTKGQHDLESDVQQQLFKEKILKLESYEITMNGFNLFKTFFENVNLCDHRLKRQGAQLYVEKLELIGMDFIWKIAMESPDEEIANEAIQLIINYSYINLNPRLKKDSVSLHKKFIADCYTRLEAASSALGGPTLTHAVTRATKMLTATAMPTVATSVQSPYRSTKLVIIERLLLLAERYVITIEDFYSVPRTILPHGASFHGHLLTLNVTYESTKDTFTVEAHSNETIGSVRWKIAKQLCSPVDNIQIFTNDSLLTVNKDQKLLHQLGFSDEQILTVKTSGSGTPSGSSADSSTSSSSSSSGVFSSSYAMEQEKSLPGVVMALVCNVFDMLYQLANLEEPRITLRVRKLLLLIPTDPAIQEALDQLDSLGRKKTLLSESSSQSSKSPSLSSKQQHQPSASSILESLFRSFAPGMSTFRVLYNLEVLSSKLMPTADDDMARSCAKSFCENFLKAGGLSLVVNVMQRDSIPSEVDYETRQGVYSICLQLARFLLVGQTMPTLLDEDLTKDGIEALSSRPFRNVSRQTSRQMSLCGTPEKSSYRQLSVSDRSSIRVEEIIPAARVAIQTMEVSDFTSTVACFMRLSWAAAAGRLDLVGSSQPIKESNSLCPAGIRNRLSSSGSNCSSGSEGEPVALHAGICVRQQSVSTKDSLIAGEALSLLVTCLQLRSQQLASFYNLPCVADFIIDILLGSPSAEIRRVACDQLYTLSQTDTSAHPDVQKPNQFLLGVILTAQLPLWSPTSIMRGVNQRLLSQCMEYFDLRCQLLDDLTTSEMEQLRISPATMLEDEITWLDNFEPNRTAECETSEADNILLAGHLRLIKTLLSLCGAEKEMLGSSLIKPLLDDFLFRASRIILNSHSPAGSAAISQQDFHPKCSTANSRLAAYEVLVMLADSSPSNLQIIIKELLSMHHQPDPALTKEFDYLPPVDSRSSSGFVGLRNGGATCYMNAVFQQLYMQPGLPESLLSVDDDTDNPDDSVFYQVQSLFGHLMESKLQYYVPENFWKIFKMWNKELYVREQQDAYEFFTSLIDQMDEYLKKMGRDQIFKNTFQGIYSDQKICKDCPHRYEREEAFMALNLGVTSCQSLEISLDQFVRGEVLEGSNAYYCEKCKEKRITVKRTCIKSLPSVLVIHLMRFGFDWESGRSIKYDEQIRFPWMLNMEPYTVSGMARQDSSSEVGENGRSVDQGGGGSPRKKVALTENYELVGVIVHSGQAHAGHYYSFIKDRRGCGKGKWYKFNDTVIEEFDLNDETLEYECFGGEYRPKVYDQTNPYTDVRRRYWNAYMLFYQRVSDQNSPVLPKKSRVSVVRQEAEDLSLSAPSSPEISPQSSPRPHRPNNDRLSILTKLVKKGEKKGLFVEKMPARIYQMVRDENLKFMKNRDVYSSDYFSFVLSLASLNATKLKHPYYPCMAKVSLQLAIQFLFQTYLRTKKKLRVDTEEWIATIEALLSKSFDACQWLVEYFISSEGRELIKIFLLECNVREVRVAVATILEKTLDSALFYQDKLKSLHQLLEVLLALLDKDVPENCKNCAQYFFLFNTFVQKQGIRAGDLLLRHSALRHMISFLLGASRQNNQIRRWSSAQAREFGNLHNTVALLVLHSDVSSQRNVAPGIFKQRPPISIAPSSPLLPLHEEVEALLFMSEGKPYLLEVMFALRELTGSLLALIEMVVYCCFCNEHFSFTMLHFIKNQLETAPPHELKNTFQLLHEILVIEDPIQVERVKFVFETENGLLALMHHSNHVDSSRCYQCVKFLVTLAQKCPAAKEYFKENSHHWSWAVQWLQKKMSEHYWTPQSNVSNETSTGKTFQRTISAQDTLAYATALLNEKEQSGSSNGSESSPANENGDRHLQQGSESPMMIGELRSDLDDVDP
Summary of the method: as §1

USP25 = molecular target: T3, USP25 (UniProt Q9UHP3)
T3 sequence (whole entry): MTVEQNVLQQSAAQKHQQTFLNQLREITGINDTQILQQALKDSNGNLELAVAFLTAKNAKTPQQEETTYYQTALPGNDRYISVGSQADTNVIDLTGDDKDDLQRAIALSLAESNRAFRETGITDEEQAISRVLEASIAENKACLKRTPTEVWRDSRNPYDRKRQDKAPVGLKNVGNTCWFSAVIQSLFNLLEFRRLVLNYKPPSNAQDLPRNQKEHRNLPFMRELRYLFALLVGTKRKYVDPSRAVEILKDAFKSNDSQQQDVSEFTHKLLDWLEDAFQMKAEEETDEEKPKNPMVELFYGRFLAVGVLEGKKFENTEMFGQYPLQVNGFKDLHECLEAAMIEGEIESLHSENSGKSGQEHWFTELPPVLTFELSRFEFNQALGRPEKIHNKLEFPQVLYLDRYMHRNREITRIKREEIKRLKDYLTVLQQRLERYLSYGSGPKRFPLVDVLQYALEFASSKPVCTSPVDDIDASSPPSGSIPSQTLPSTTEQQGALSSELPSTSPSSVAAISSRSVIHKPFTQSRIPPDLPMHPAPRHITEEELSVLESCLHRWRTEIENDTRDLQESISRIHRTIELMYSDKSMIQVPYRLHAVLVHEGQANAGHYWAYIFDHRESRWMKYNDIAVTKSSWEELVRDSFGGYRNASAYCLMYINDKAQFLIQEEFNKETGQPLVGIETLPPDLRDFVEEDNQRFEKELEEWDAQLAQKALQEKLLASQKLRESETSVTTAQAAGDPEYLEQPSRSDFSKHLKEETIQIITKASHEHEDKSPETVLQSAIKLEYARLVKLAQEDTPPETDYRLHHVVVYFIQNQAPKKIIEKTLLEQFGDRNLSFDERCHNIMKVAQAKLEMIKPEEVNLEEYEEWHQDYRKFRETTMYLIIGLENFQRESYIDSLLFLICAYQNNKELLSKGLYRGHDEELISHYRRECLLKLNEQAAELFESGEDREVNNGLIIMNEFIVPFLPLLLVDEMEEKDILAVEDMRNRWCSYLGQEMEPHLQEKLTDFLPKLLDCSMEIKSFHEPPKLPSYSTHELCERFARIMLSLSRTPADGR
Summary of the method: as §1

USP28 = molecular target: T4, USP28 (UniProt Q96RU2)
T4 sequence (whole entry): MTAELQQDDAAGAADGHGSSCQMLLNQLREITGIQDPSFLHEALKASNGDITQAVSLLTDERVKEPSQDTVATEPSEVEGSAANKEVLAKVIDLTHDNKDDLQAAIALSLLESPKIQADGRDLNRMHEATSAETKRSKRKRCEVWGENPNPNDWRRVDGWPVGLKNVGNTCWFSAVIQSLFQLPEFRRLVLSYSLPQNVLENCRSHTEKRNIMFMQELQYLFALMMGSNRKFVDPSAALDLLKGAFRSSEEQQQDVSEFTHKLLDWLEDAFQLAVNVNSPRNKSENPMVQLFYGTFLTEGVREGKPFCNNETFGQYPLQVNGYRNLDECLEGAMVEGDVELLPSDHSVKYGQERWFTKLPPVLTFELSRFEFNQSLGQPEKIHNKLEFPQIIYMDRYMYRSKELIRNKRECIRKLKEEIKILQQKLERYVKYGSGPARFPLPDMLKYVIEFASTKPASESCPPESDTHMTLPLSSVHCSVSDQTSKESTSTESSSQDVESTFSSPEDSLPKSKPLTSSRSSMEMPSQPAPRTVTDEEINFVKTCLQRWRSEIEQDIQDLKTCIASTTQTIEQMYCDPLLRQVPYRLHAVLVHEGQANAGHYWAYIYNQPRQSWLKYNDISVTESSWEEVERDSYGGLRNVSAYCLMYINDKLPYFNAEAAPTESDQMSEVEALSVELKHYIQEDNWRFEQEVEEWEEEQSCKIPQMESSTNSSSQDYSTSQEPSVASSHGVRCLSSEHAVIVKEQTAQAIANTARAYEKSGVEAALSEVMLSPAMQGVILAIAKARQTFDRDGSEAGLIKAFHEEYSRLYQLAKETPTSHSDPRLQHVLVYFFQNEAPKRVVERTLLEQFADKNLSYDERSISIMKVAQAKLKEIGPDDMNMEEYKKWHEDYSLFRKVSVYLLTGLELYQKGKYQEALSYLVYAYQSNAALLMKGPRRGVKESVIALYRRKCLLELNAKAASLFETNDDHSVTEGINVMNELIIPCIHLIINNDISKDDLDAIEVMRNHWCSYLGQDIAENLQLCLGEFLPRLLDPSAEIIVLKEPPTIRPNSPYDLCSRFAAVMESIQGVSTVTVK
Summary of the method: as §1

Measured: log2 ratio of Biotin-Ahx-Ub-VS probe labelling

Cc1ccc(N(C(=O)CCl)C2C=CS(=O)(=O)C2)cc1 (stereo not given)
inactive: USP19 0.0392 | USP22 0.0416 | USP24 -0.681 | USP25 0.0868 | USP28 -0.13
